In test [1] the target is T1, Protein kinase C zeta type (Homo sapiens) (UniProt Q05513).
T1 sequence (whole entry): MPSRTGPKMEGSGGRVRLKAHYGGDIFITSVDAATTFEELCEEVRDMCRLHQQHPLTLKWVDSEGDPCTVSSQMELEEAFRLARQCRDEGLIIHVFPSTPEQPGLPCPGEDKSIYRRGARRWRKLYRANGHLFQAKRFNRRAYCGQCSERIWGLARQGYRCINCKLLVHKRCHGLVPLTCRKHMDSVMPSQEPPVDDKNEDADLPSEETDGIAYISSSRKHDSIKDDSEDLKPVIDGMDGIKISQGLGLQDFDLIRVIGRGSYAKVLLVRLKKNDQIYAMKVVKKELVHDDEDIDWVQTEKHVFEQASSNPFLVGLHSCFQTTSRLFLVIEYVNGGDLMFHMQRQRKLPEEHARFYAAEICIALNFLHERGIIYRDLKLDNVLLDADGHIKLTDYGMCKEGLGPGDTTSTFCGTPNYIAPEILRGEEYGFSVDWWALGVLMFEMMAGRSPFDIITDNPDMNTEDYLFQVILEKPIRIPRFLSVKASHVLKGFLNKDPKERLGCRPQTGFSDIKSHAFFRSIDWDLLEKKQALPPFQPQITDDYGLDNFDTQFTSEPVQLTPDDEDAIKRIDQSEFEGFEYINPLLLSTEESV
The conditions noted are these: at 1 µM.

For test [2], the target named is T2, Aurora kinase A (Homo sapiens) (UniProt O14965).
T2 sequence (whole entry): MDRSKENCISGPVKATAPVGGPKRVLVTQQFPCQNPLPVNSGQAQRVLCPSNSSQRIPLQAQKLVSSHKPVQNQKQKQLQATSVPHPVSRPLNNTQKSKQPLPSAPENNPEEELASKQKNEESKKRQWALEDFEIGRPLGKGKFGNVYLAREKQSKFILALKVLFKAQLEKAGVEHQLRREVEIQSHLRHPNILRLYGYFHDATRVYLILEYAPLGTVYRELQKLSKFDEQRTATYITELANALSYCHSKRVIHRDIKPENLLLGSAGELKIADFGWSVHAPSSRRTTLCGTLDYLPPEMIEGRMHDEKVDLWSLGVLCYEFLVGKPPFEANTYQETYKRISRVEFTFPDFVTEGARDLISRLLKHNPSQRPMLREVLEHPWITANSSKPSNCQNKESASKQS
Particulars: at 1 µM; call rule not given here.

Test [3] concerns the target T2, Aurora kinase A (Homo sapiens). Particulars: at 10 µM.
In test [4] the target is Aurora kinase B (Homo sapiens) (UniProt Q96GD4). Particulars: at 1 µM.
Test [5] has the same target. Particulars: at 10 µM.
For test [6], the target named is Tyrosine-protein kinase receptor UFO (Homo sapiens) (UniProt P30530). The conditions noted are these: at 1 µM.
Test [7] shares this target. Particulars: at 10 µM.
In test [8] the target is Protein-tyrosine kinase 6 (Homo sapiens) (UniProt Q13882). The conditions noted are these: at 1 µM.
The target is the same in test [9]. Particulars: at 10 µM.
The target of test [10] is Tyrosine-protein kinase BTK (Homo sapiens) (UniProt Q06187). Particulars: at 1 µM.
The target is the same in test [11]. The conditions noted are these: at 10 µM.
The target in test [12] is Tyrosine-protein kinase Blk (Homo sapiens) (UniProt P51451). The conditions noted are these: at 1 µM.
For test [13] the target is unchanged. Particulars: at 10 µM.
The target of test [14] is T3, Mitogen-activated protein kinase kinase kinase 5 (Homo sapiens) (UniProt Q99683).
T3 sequence (whole entry): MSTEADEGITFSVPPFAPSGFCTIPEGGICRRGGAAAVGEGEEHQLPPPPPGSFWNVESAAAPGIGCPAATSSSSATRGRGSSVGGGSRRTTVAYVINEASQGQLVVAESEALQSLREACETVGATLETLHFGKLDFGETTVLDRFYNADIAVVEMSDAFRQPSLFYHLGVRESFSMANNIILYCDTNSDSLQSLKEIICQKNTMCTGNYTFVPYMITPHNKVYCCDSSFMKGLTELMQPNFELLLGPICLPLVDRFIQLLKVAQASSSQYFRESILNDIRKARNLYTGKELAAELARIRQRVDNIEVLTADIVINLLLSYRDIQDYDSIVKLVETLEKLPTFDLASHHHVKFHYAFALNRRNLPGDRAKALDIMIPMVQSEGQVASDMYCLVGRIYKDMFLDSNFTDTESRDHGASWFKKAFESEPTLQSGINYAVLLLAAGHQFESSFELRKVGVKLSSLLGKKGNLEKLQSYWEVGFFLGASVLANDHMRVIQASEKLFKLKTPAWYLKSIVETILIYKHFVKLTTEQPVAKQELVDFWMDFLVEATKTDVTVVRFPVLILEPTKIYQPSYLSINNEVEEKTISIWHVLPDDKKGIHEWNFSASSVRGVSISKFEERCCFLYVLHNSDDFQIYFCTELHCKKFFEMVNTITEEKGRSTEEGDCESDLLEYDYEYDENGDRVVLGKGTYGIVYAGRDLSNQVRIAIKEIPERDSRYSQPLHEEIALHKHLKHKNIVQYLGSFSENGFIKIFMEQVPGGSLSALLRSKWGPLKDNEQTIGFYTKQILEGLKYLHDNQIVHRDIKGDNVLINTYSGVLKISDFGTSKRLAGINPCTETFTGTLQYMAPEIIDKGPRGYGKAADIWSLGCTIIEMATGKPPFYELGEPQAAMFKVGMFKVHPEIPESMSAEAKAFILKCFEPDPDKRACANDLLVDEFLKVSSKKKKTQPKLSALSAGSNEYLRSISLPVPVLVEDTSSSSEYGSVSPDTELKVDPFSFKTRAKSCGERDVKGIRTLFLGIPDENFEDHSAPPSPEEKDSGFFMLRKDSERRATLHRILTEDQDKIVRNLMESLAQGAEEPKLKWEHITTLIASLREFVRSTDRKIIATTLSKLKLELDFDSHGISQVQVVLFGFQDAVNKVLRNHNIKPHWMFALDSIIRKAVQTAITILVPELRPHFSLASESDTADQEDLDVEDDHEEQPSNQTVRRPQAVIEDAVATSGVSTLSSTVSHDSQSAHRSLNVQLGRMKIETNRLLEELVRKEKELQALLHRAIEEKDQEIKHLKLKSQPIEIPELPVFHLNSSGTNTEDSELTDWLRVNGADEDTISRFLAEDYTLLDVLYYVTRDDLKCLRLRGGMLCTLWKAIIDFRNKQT
Particulars: at 10 µM.

The target of test [15] is Tyrosine-protein kinase ABL1 (Homo sapiens) (UniProt P00519). The conditions noted are these: at 1 µM.
Test [16] has the same target. The conditions noted are these: at 10 µM.
In test [17] the target is Tyrosine-protein kinase ABL2 (Homo sapiens) (UniProt P42684). The conditions noted are these: at 10 µM.
Test [18] has as its target T4, Aurora kinase C (Homo sapiens) (UniProt Q9UQB9).
T4 sequence (whole entry): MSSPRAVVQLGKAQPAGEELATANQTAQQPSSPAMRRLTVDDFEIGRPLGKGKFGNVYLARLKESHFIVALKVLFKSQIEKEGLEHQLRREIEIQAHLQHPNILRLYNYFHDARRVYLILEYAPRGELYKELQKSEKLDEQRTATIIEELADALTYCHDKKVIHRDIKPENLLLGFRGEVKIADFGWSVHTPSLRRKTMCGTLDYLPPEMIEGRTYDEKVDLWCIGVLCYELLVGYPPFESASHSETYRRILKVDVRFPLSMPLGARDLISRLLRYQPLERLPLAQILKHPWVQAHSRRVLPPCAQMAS
Particulars: at 1 µM.

In test [19] the target is T4, Aurora kinase C (Homo sapiens). The conditions noted are these: at 10 µM.
Test [20] has as its target Tyrosine-protein kinase ABL2 (Homo sapiens) (UniProt P42684). The conditions noted are these: at 1 µM.

Chain of Tyrosine-protein kinase BTK (Homo sapiens) (Q06187 whole entry): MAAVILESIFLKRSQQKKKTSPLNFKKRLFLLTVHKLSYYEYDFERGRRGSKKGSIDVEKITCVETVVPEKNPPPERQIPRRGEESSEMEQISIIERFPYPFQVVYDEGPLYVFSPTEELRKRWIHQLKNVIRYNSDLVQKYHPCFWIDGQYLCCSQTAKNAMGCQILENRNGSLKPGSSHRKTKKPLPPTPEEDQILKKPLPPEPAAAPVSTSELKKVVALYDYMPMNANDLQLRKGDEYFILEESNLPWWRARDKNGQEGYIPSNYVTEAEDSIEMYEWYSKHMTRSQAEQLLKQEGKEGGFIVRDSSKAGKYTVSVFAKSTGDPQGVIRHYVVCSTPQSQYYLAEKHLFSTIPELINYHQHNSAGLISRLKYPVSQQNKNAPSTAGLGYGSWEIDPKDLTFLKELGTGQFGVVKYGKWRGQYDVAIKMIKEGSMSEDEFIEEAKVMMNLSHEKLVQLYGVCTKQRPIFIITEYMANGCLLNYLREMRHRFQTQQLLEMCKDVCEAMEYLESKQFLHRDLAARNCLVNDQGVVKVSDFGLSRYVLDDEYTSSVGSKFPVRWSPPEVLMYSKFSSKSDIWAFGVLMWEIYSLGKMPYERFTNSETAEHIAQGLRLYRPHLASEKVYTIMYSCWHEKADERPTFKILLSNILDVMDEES
Chain of Tyrosine-protein kinase ABL1 (Homo sapiens) (P00519 whole entry): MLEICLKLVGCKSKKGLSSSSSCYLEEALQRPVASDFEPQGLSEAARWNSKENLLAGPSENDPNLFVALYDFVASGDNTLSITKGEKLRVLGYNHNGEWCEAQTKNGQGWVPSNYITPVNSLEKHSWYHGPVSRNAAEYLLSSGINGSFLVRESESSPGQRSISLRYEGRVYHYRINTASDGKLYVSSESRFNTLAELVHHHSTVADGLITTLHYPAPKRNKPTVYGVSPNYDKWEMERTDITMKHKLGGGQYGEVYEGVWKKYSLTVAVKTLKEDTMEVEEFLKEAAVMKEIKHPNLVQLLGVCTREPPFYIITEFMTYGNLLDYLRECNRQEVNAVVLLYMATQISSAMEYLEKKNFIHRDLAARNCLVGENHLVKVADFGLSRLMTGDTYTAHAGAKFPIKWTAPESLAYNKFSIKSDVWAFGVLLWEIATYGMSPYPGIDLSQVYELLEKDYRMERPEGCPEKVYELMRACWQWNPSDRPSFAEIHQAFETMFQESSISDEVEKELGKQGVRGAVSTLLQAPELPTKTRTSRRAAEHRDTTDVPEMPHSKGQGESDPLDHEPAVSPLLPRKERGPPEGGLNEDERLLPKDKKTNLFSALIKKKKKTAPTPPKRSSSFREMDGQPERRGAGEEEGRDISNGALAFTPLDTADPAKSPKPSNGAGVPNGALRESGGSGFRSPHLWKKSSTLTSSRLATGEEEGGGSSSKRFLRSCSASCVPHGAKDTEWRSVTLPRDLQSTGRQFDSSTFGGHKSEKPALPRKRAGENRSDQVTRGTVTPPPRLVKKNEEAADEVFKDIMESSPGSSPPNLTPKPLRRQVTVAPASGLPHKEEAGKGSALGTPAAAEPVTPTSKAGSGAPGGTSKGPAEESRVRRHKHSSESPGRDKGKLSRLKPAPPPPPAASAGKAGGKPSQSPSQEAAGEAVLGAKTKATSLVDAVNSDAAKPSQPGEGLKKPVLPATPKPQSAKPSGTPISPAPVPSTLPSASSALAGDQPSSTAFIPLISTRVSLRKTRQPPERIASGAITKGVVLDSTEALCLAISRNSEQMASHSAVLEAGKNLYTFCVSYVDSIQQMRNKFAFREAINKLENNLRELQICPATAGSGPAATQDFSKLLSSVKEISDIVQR
Chain of Tyrosine-protein kinase receptor UFO (Homo sapiens) (P30530 whole entry): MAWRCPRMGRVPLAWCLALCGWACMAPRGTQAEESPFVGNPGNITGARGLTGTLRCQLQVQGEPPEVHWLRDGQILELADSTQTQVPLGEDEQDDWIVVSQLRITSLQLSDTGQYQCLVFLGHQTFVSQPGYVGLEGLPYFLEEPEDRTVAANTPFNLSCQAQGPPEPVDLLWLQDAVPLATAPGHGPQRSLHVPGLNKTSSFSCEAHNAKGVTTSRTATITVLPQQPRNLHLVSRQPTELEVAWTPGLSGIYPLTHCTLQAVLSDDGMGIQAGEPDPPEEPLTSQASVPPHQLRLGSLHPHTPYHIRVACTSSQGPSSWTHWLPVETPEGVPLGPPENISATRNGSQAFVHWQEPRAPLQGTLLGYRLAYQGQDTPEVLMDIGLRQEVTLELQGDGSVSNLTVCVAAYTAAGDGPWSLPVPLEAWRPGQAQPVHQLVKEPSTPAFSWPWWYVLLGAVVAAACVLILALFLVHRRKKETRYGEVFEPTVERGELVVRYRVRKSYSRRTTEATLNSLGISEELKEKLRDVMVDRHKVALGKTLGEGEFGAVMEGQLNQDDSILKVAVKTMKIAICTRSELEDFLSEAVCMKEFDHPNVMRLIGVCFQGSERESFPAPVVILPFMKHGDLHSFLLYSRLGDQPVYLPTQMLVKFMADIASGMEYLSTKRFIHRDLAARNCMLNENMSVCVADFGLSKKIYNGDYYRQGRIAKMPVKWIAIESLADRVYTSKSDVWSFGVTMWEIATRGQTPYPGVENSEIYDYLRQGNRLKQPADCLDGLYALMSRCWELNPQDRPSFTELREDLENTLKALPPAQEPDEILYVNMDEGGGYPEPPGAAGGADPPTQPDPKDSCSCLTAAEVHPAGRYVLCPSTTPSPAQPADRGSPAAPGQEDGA
Chain of Aurora kinase B (Homo sapiens) (Q96GD4 whole entry): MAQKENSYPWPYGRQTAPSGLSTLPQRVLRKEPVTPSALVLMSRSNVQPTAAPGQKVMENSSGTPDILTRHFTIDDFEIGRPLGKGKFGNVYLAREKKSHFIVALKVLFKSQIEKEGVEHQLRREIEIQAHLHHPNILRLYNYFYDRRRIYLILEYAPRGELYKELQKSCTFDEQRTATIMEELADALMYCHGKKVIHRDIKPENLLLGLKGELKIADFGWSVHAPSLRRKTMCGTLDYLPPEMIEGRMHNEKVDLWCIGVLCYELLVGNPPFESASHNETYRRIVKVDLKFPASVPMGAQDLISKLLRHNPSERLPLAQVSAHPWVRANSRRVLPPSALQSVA
Chain of Tyrosine-protein kinase Blk (Homo sapiens) (P51451 2-505 limits assumed): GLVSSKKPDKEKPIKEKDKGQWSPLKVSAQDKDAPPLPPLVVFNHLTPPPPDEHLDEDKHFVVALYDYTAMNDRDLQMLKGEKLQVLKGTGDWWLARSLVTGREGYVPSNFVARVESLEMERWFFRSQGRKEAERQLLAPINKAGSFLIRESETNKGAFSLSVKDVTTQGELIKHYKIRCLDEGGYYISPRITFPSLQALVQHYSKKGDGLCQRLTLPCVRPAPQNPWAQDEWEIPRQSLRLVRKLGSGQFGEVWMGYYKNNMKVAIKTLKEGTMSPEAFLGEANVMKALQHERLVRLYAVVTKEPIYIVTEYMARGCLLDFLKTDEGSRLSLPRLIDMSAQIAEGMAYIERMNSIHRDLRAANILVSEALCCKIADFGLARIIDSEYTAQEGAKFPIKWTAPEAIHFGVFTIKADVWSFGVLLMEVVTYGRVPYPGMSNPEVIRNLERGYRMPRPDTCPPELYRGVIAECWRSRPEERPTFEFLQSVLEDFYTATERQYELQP
Chain of Protein-tyrosine kinase 6 (Homo sapiens) (Q13882 whole entry, looked up): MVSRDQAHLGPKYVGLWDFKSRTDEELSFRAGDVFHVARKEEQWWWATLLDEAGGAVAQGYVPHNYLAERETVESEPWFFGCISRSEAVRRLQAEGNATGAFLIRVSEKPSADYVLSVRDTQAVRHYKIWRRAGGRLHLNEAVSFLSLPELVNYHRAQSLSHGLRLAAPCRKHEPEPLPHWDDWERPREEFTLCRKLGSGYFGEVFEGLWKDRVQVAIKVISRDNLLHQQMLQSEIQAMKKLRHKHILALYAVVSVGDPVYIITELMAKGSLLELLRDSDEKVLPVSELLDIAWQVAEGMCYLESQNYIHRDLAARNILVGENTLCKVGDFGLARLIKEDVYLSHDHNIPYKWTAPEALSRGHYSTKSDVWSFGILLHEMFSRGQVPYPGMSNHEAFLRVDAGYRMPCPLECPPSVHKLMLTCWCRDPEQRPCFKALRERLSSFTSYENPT

For the compound `COc1cc2c(cc1OC)-c1n[nH]c(Nc3cccc(F)c3)c1C2`, the residual activity in [1] is 111% (inactive); in test [2], 47%; in test [3] it was 22%; in [4] it was 43%; in test [5], 6%; in test [6] it was 71%. Further, the residual activity in test [7] is 50%; in test [8] it was 78%; in test [9] it was 25%; in test [10], 22%; in test [11] it was 4%; in [12], 14%. For the same compound, the residual activity in test [13] stood at 2%.

`Cn1sc(=O)n(Cc2ccccc2)c1=O`: the residual activity in test [14] amounted to 92%; in test [15] it was 84%; in [16] it was 83%; in test [17], 90%; in test [2] it was 83%; in [3] it was 91%. For the same compound, the residual activity in test [4] worked out at 88%; in test [5] it was 66%; in [18], 76%; in test [19] it was 77%; in test [6] it was 96%; in test [7] it was 66%. The residual activity is 96% in test [8], 95% in test [9], 91% in [10] and 91% in test [11].

As for `CC(C)(C)n1nc(Cc2cccc3ccccc23)c2c(N)ncnc21`, the residual activity is 103% (inactive) in test [1]; 87% in test [15]; 28% in [16]; 68% in test [20]; 18% in [17]; 93% in test [2]. Also, the residual activity turned out to be 104% in [3]; 130% in test [4]; 87% in test [5]; 94% in [18]; 71% in [19]; 80% in [6]. Moreover, the residual activity is 72% in [7]; 5% in test [8]; -1% in test [9]; 24% in [10]; 3% in test [11]; 77% in test [12]. In addition, the residual activity in test [13] was 13%.

Take `COc1cc2nccc(Oc3ccc(NC(=S)NC(=O)c4ccccc4C)cc3)c2cc1OC`: the residual activity in [14] was found to be 77%; in [15], 22%; in test [16], 9%; in test [20] it was 50%; in test [17] it was 18%; in test [2], 0%. Also, the residual activity was 1% in test [3]; 2% in test [4]; -1% in [5]; 13% in test [18]; 1% in [19]; 11% in test [6]. The residual activity in test [7] stood at 8%; in [8] it was 22%; in test [9], 11%; in test [10], 17%; in test [11] it was 2%; in [12], 0%. In [13], the residual activity was 0%.

`O=C(NC(NC(=S)Nc1ccc(F)c([N+](=O)[O-])c1)C(Cl)(Cl)Cl)C(c1ccccc1)c1ccccc1` (stereo not given): the residual activity in test [1] was 102% (inactive); in test [16], 77%; in [17], 93%; in test [2], 83%; in test [3] it was 69%; in test [5] it was 69%. The residual activity in test [18] was found to be 94%; in test [19], 91%; in test [7], 91%; in test [10] it was 87%; in test [11], 89%.

`COc1cc2nccc(Oc3ccc(NC(=O)Nc4cc(C)on4)c(Cl)c3)c2cc1OC`: the residual activity in test [1] was 108% (inactive); in test [20], -2%; in [17], -1%; in test [2], 7%; in test [3], 7%; in test [4], 3%. Moreover, the residual activity in test [5] was found to be 1%; in [18], 32%; in [19] it was 7%; in test [6], 12%; in [7], 10%; in test [8], 2%. Besides, the residual activity is -1% in test [9]; 50% in test [10]; 10% in test [11]; 2% in [12]; 0% in test [13].

Source of the values: ChEMBL document CHEMBL2218924, “A broad activity screen in support of a chemogenomic map for kinase signalling research and drug discovery” (Biochem J, 2013).
